Values without a mark were called inactive. How the calls were made is not given here.
B1: design_615_ab801fab-270b-4f6a-b2b5-83c165df418c_251_dldesign_0_cycle1_af2pred (protein)
chain: AAAAAEAAAVQARGGALLDELKERTSELSPEAVSRASLLLTRGLTYASQPATLAEGRRYVDEAEAIIRSA
B2: design_615_ab801fab-270b-4f6a-b2b5-83c165df418c_662_dldesign_0_cycle1_af2pred (protein)
chain: AAAQAKALAAEAKAYIAKAKEAAAAGNLGEAAQLASKALLKAAQAANLDPAFAPVLDEAQATVEAIAAAQAAAA
B3: design_615_ab801fab-270b-4f6a-b2b5-83c165df418c_650_dldesign_0_cycle1_af2pred (protein)
chain: SSEREVLEAEGREWGRLIAAADAVSPALAAEVARALAEKAVADPGFLYALNVAVATVAREGSPAAAAVARAALAEASKAVIAKL
B4: design_614_ef6b398b-10cb-4a07-8087-96dafb4f9c83_1173_dldesign_0_cycle1_af2pred (protein)
chain: LLEEALALGAEAIAEGQEAIALAVALGPEFQPFALELSRLMARIAAAQIQLVRDPEAGAAALREEIEELRRAIQELLDSL
B5: design_614_ef6b398b-10cb-4a07-8087-96dafb4f9c83_1043_dldesign_0_cycle1_af2pred (protein)
chain: AAAEAAAVSKKAAELAKKALEKAKRMSPEEAINLAFQVATQAIRLGADAEAAINAIKIASEKGPEAGLKYLAEALEK
B6: design_615_ab801fab-270b-4f6a-b2b5-83c165df418c_597_dldesign_0_cycle1_af2pred (protein)
chain: AAAAEAITKATLAAIEKTAEKIVEAAEKATPEEAKKLAESVKKLAETGVGIATAASPELGKEAKEKAEKLKEKAKEAVKKVKE
B7: design_614_ef6b398b-10cb-4a07-8087-96dafb4f9c83_884_dldesign_0_cycle1_af2pred (protein)
chain: MAVSDTLATNLATAERLLQRGIELAKTDPQAGIAQLRAAEILAQGTAAAAAAAGDTATAARAQAVAERARQAIEEV
B8: design_615_ab801fab-270b-4f6a-b2b5-83c165df418c_209_dldesign_0_cycle1_af2pred (protein)
chain: SAQAQEAATRAAEALARHLARQVAEHGVSDADFEGNVDILVALGRQSAAAGEAAAAVLEEAKAADPERFGAAAERLKAAAAEAK
B9: design_615_ab801fab-270b-4f6a-b2b5-83c165df418c_121_dldesign_0_cycle1_af2pred (protein)
chain: GKDEELAKEAKKIAEAAEGVAASALALAAQPGLLAAAAAFARKAAEELERLGKENSKELEKVAKKEAKRAKEAAERVEAALKAATA
B10: design_614_ef6b398b-10cb-4a07-8087-96dafb4f9c83_1557_dldesign_0_cycle1_af2pred (protein)
chain: SAAAAALAAANAEIDAHAARAVELAAGLPHAEEVRALITAGAAAAKSGTQLAEAFRLFSEAARLSNEATRAELRKAIAAANKAALA
B11: design_614_ef6b398b-10cb-4a07-8087-96dafb4f9c83_1693_dldesign_0_cycle1_af2pred (protein)
chain: AEELREEAERLREESRRLREEGIKGNAEEARKALLEINRNAGRLARLAVEASQLDPEVAAVANEALAEALENARALDETRRKLAA
B12: design_614_ef6b398b-10cb-4a07-8087-96dafb4f9c83_1258_dldesign_0_cycle1_af2pred (protein)
chain: AEQEKAAQLALNTAKAALKRAKAGSAEEARAAAETAKLAAEAAKVNSTDPAVIKEAEKVAEETKKVAEAK
B13: design_615_ab801fab-270b-4f6a-b2b5-83c165df418c_555_dldesign_0_cycle1_af2pred (protein)
chain: AAAALAAAAAAARAAATAALAETLELAEEAQRLGDSETSLALSRQANRIAGLYIAGVRDPRLAPEAGKRAEELRREAERLYKEAL
B14: design_615_ab801fab-270b-4f6a-b2b5-83c165df418c_671_dldesign_0_cycle1_af2pred (protein)
chain: SPDAVAARGYLAMLRAAVAELERAAEELARDPEKAAEARALVERARALLAEAEALLADPAQAAAAAAAARAALEEVLEFIRRARELAA
B15: design_614_ef6b398b-10cb-4a07-8087-96dafb4f9c83_1491_dldesign_0_cycle1_af2pred (protein)
chain: EERLKEILKLIKEAKKALEESPQLAAQKLAEAAELASEFPEIAVAAVRAIAFAPNPERAKEALEEALKLAEEALKK
B16: design_615_ab801fab-270b-4f6a-b2b5-83c165df418c_706_dldesign_0_cycle1_af2pred (protein)
chain: ASAARMAEIQAKGEEVAEKAKEKYKELLERLPDPEEALAEARAYLREVGAQYSGAVLGYALSLFESWAEEEL
B17: design_615_ab801fab-270b-4f6a-b2b5-83c165df418c_149_dldesign_0_cycle1_af2pred (protein)
chain: AAAALEAIRDEGAATLTALAGPQLGALFRVAVQAAISGKLELAEQLLDAVVAEAAAINPAAAEKAKELKALALAIARA
B18: design_614_ef6b398b-10cb-4a07-8087-96dafb4f9c83_1883_dldesign_0_cycle1_af2pred (protein)
chain: EEEKKKLEEIKKLLEKAMEEAIKLVAADPEVQKRLKELAEELKKAETAGEAIRVALRAASVAGQVNPEAARVILTAAEEGAKLAK
B19: design_615_ab801fab-270b-4f6a-b2b5-83c165df418c_702_dldesign_0_cycle1_af2pred (protein)
chain: GEELREKAEKEAKQTLELVEGALEYAKTASPEAAALMEKALEEVKKLIELGKKSDAEEYAKYVEKARKVAFNAIAQATALIAA
B20: design_614_ef6b398b-10cb-4a07-8087-96dafb4f9c83_2152_dldesign_0_cycle1_af2pred (protein)
chain: GAAEEERRRHQEAVERAEAAVKELEALAKQLAADPHGAVFAQAMVDQARRALEEAKTGDLETAEEALRVITSNLEMAKAIL
B21: design_615_ab801fab-270b-4f6a-b2b5-83c165df418c_0_dldesign_0_cycle1_af2pred (protein)
chain: AAAERLAQRLEAARLIAEAAGVPEEVARRVAELVADPATFPEAVALAKAVGGGAMLILAAARSGSLENARKMAEAAA
B22: design_614_ef6b398b-10cb-4a07-8087-96dafb4f9c83_2138_dldesign_0_cycle1_af2pred (protein)
chain: SEALRAEAARLANAALALLSRASVAFGNALSPTLATAVDAFLAADREGDAETRLAVARAALAAAEAAVAAAAAAA
B23: design_614_ef6b398b-10cb-4a07-8087-96dafb4f9c83_2028_dldesign_0_cycle1_af2pred (protein)
chain: NAAAAEMAAAAAAFAATAAAAVTLSPEAGRKAVSAAFTAALTAISALGATASDEQTVAAMNTVWSTYIAATTALQAKAA
B24: design_614_ef6b398b-10cb-4a07-8087-96dafb4f9c83_1110_dldesign_0_cycle1_af2pred (protein)
chain: GEELAESAKKLMEVLKDVAKDAAARDPANAAKYLADAKKAEEEAKKALEESPEKGMQAAQDALAKFQKAAIAAAKA
B25: design_614_ef6b398b-10cb-4a07-8087-96dafb4f9c83_1868_dldesign_0_cycle1_af2pred (protein)
chain: TAAIATATIVALTKTASRSSVEDAKKLVEVAVGIAASLSAADAKAAIDAGLKVAKELAEEKNTETASVVAKELEKGGAKVAAEKA
B26: design_615_ab801fab-270b-4f6a-b2b5-83c165df418c_110_dldesign_0_cycle1_af2pred (protein)
chain: SAELAKLNGEALELAKLGAEEGAEYAEKAMELVIEAARLAGDEEGAKYAEEMREEALKAAKESPKEAAQIVMTALSRVFSRIAA
B27: design_615_ab801fab-270b-4f6a-b2b5-83c165df418c_234_dldesign_0_cycle1_af2pred (protein)
chain: LEESARKAAELALDLAKYAAANPATAPQALASIAGLARNAIEAGAEAAKLMAEALKKGAEYVAKNGTAAQAEQVKAIRERAERGAREA
B28: design_615_ab801fab-270b-4f6a-b2b5-83c165df418c_153_dldesign_0_cycle1_af2pred (protein)
chain: SAAGEIGAKAIEAMKKAYEYAKLYESGEDEKAKEKAKEAAEKLKELAKEAAKAGAAGARLAKVAKASAENALKIAKE
B29: design_615_ab801fab-270b-4f6a-b2b5-83c165df418c_246_dldesign_0_cycle1_af2pred (protein)
chain: AEREEAALAEAEKALAEAKKLVEAALADPATAATTVGEATALLTAAIERASREVSPERALEVAQEAARIQADGIKALA
B30: design_614_ef6b398b-10cb-4a07-8087-96dafb4f9c83_2192_dldesign_0_cycle1_af2pred (protein)
chain: AAAALQAATIALGSLRALAESARRSNAESAKKLAELAEDLAADAKANAAKAAADPAYAAQAKAVAEEAKRALEETKRIAEEKAEA
B31: design_614_ef6b398b-10cb-4a07-8087-96dafb4f9c83_1766_dldesign_0_cycle1_af2pred (protein)
chain: ARAELEAQLAKAKEAAAQAQAAAAQLAALGGTATAAAITAAAQRALAAAEADLSKAPEALTFLQALLQQAQHQVAQLT
B32: design_615_ab801fab-270b-4f6a-b2b5-83c165df418c_622_dldesign_0_cycle1_af2pred (protein)
chain: VTPEEAHQALASTVMRLAQQLGLSGGAISTGLRLASEAARAFAEDPEKMRKVVEEGAKKIEALEGEKGKVVGEELRRKAEEIVA
B33: design_615_ab801fab-270b-4f6a-b2b5-83c165df418c_137_dldesign_0_cycle1_af2pred (protein)
chain: MEKEKELLKKAKELYEAAKTMAEVAKNAVALGHRSGALAAIKGIEQAAKAIEELAKEAKDEEVKKKIKELAKEAKKLAEEMKKLAEKA
B34: design_614_ef6b398b-10cb-4a07-8087-96dafb4f9c83_1163_dldesign_0_cycle1_af2pred (protein)
chain: EAAREAALALMNEALALLVEETGRDPRLAPALALMSKAVIEMAKDPEKGIELAEKAAEEAKKVDPEVGEKVKKLVEEAKKAVKA
B35: design_614_ef6b398b-10cb-4a07-8087-96dafb4f9c83_1662_dldesign_0_cycle1_af2pred (protein)
chain: SEEAQKKLEEAKRLLELAKEKLATDPQQGLVYALEAQELAAEALKDPEFAEEAQEILEEASRVASQAAARAIAQAQA
B36: design_614_ef6b398b-10cb-4a07-8087-96dafb4f9c83_1060_dldesign_0_cycle1_af2pred (protein)
chain: SAVEVLKRSIEAVARQALEAAERLIELDPELGERAREEVERLRAEALAAADADPAEGGALLVELLRLNAEIRRRAEELE
B37: design_615_ab801fab-270b-4f6a-b2b5-83c165df418c_67_dldesign_0_cycle1_af2pred (protein)
chain: AVKEEAQKVLAESLEYMEKYKDDKEVVAEFNKAANYASKAITGPEETGKEYLAKAKEYLEKGKALAKEKEA
B38: design_614_ef6b398b-10cb-4a07-8087-96dafb4f9c83_950_dldesign_0_cycle1_af2pred (protein)
chain: AAAAAERTLAGIETLLEILRAAAADPRVTPAQLRAVINAARTAVEELERLDPELGREARERVEAAAREAEAAV

Molecular target: CD276, Q5ZPR3
Sequence (Q5ZPR3 whole entry): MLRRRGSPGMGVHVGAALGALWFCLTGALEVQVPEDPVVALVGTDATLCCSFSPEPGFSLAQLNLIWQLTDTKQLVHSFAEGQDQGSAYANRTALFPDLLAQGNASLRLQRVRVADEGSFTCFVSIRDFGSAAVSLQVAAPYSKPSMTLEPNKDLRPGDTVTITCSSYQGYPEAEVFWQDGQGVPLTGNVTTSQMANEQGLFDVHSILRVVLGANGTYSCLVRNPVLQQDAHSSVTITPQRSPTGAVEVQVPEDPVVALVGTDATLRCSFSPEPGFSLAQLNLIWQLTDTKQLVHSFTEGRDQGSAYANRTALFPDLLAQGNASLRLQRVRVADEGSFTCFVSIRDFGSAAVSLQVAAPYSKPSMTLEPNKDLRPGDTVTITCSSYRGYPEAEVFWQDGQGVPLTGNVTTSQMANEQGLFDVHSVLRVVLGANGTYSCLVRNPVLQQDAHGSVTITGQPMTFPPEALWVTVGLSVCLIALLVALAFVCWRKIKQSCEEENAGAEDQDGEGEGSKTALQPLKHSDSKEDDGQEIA

Row | Binder | binding in a display sort
1 | B1 | not found
2 | B2 | not found
3 | B3 | not found
4 | B4 | not found
5 | B5 | not found
6 | B6 | not found
7 | B7 | binds (active)
8 | B8 | not found
9 | B9 | not found
10 | B10 | not found
11 | B11 | not found
12 | B12 | not found
13 | B13 | not found
14 | B14 | not found
15 | B15 | not found
16 | B16 | not found
17 | B17 | not found
18 | B18 | not found
19 | B19 | not found

Row | Binder | binding in a display sort
20 | B20 | not found
21 | B21 | not found
22 | B22 | not found
23 | B23 | not found
24 | B24 | not found
25 | B25 | not found
26 | B26 | not found
27 | B27 | not found
28 | B28 | not found
29 | B29 | not found
30 | B30 | not found
31 | B31 | not found
32 | B32 | not found
33 | B33 | not found
34 | B34 | not found
35 | B35 | not found
36 | B36 | not found
37 | B37 | not found
38 | B38 | not found
